Assay outcomes deposited in PubChem BioAssay by National Center for Advancing Translational Sciences (NCATS).
Rows were chosen to be rich in hits. Some 7.8% of all compounds tested hit in one or more screens of this group.
LASV entry inh: qHTS for Inhibitors of binding or entry into cells for Lassa Virus | Lassa virus pseudotype entry inhibition, cell reporter | Potency, µM (top dose mostly 37.9 µM), inactives show top-dose activity change, negative = inhibition, most hits filed as inhibitors | 1.2% of 300,000 active | AID 540256, 2011; calls by dose curve; tested in HEK293 cells; also: potency is read from the fitted curve at half-maximal effect; nearly all actives have a fitted effect of over 50% in size
HCMV inh: qHTS Assay for inhibitors of the human cytomegalovirus (HCMV) | HFF cells, HCMV-luciferase reporter, 72 h; stronger effect = lower value | activity change, negative = inhibition, % at 57.5 µM | 4.5% of 410,000 active | AID 1259415, 2018; in the data active = activity change below about -60%; inconclusive = no clear call, values can overlap the other calls; inactive = above about -39%
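Two compound doses tested in HFFs infected with HCMV-luciferase, MOI 1 PFU/cell, 72 h at 37C. Lysate luminescence read with OneGlo; data normalized against buffer-only and 10uM Salinomycin inhibitor controls.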
Vaccinia Venus: qHTS for Stage-Specific Inhibitors of Vaccinia Orthopoxvirus: Venus Reporter Primary qHTS | 0.46% of 330,000 active | Potency, µM (series often up to 36.5 µM), for inactives: at the highest dose activity change, negative = inhibition, most hits filed as inhibitors | Vaccinia virus Venus reporter expression, fluorescence; calls by dose curve; tested in A549 cells; also: potency is read from the fitted curve at half-maximal effect; nearly all actives have a fitted effect of over 30% in size
HCV inh: qHTS Assay for Inhibitors of Hepatitis C Virus (HCV); 3.4% of 340,000 active; Huh7.5.1 HCVcc-Cre infection, luciferase reporter, 44 h; Potency, µM (doses to about 41.8 µM), for the others: at the top dose activity change, negative = inhibition, usual class: inhibitors; AID 651820, 2012; active = well fitted inhibition curve with a large enough effect; inconclusive = small, poorly fitted or top-dose-only effect, or another doubt; inactive = no such curve, though single readings can be large or run the other way; also: potency is read from the fitted curve at half-maximal effect
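Whole-lifecycle infectious HCVcc-Cre system; cells 1,000/well, compound then virus (~0.5 moi) added 4 h after plating, 44 h culture. Luciferase read 15 sec following 15 min substrate incubation, room temp.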
VACV mCherry inh: qHTS for Stage-Specific Inhibitors of Vaccinia Orthopoxvirus: mCherry Reporter Primary qHTS; Vaccinia virus mCherry reporter infection, fluorescence; Potency, µM (doses to about 36.5 µM), inactives show top-dose activity change, negative = inhibition, actives largely listed as inhibitors; 0.63% of 310,000 active; AID 720579, 2013; calls by dose curve; tested in A549 cells; also: potency is read from the fitted curve at half-maximal effect; nearly all actives have a fitted effect of over 35% in size
Marburg entry inh: qHTS for inhibitors of binding or entry into cells for Marburg Virus; Marburg virus pseudotyped entry inhibition, cell reporter; Potency, µM (top dose mostly 37.8 µM), without a hit: at the highest dose activity change, negative = inhibition, most hits filed as inhibitors; 1.8% of 300,000 active; AID 540276, 2011; calls by dose curve; tested in HEK293 cells; also: potency is read from the fitted curve at half-maximal effect
An asterisk follows results filed as active; i = inactive; ? = inconclusive; · = no result shown; [ ] = remark or other dose. % is scaled to controls: 0 for no effect and ±100 for the full control effect.

SMILES	LASV entry inh	HCMV inh	Vaccinia Venus	HCV inh	VACV mCherry inh	Marburg entry inh
COc1ccc(C(C)=O)cc1COc1ccccc1[N+](=O)[O-]	-23.9%[46.1 µM]	10.7	-13.2%	6.31µM*	i	-1.6%[46.1 µM]
COC(=O)[C@]1(C#N)CC(=O)N([C@H](c2ccccc2)[C@H](O)c2ccccc2)[C@@H]1c1ccccc1	·	-9.7	·	·	·	·
CCCC(=O)Nc1c(-c2ccccc2)[nH][nH]c1=O	·	24.2	-8.6%	·	i	·
O=C(N/N=C/c1cccc(NC(=O)c2ccc(Cl)cc2)c1)c1cccc(O)c1	?	18.8	-8.4%	?	i	?
CC[n+]1c(/C=C/c2ccc(OC)c(OC)c2)ccc2ccccc21	·	47.2	·	1.9%	·	·
COc1ccc(-c2cc(C(=O)N/N=C/c3cccnc3)c3ccccc3n2)cc1	10µM*	?	-17.1%	-6.9%	?	?
COc1ccc(CNC(=O)c2cc(-c3ccc(OC)c(OC)c3)nc3n[nH]c(-c4ccc(C)cc4)c23)cc1	-15.6%[46.1 µM]	-97.5*	-22.8%	·	?	·
COc1cc(OC)cc(C(=O)Nc2sc3c(c2C(N)=O)CCC3)c1	?	-16.4	?	2µM*	?	-0.3%[46.1 µM]
CC(C)=C1C2CCC1C(C(=O)Nc1sc(C)c(-c3ccc(C(C)C)cc3)c1C(N)=O)C2C(=O)O (stereo not given)	?	-22.3	?	?	-23.4%	20.6µM*
CCOC(=O)CNC(=O)C1c2ccccc2C(=O)N(c2ccc(OC)cc2)C1c1ccc(OC)cc1 (stereo not given)	?	21.2	·	-19.6%	·	-20.3%
O=C1NC(Cc2ccc(O)cc2)c2nc3cc(F)ccc3c(=O)n2-c2cc(Cl)ccc21 (stereo not given)	·	13.8	·	0.2%	·	·
CCc1nc(N)c(C#N)c(-c2cccnc2)c1C	10.0%	-4.0	·	4.5%	·	3.2%
COCC(C)NC(=O)c1cc(S(=O)(=O)N2CCCCC2)ccc1N1CCOCC1 (stereo not given)	0.2%	18.8	-11.6%	19.6%	-10.2%	-3.1%
Cc1nc(NC(C)c2ccccc2)c2oc3ccccc3c2n1 (stereo not given)	?	-65.4*	?	6.31µM*	?	?
COc1ccc(Cl)cc1NC(=O)c1sc(-n2nc(C)c(Cc3ccccc3)c2C)nc1C	14.2%[46.1 µM]	-37.0	-9.5%	·	-12.2%	-10.8%[46.1 µM]
Cc1ccc(S(=O)(=O)N2CCN(CCOc3ccccc3)CC2)cc1	-3.6%[46.1 µM]	-30.8	-7.7%	-14.6%	i	-21.8%
CC(C)(C)N(NC(=O)Nc1ccc(Cl)c(Cl)c1)C(=O)c1ccccc1	?	-79.6*	12.6µM*	?	-24.6%[1.46 µM]	?
CCCCNC(=O)C(C1CCCCC1)N(CCN(C)C)C(=O)CCCN1C(=O)NC(c2ccc(-c3ccccc3)cc2)C(C(=O)OCc2ccccc2)=C1C (stereo not given)	·	·	·	10µM*	·	·
O=C1[C@H](Cc2ccccc2)NC/C=C\C[C@H](c2ccco2)N1Cc1ccccc1	·	·	-15.0%	·	0.0%	·
Cc1ccn2c(=O)c(NC(=O)c3cccc([N+](=O)[O-])c3C)c(C)nc2c1	?	13.1	-13.3%	·	-26.2%	·
O=C(NCc1ccccc1)C1C(c2ccc3c(c2)OCO3)=Nc2ccccc2N1C(=O)c1ccco1 (stereo not given)	·	-62.1*	-13.6%	·	?	·
O=C(CCl)Nc1cc(-c2ccccc2)nn1-c1ccccc1	?	-87.3*	·	14.1µM*	·	5.17µM*
CN(CC(=O)Nc1ccc([N+](=O)[O-])cc1Br)Cc1c(F)cccc1Cl	·	-22.1	-1.5%[7.34 µM]	14.1µM*	-10.7%[7.34 µM]	·
Cc1ccc(CC(=O)Nc2c(C(=O)N3CCN(c4ccccc4F)CC3)oc3ccccc23)cc1	0.3%[46.1 µM]	-21.0	-17.7%	·	-6.6%	-14.8%[46.1 µM]
O=C(NC(=S)Nc1ccccc1N1CCCC1)c1ccco1	4.7%	-13.1	-1.2%	-9.6%	-12.9%	-11.4%[14.2 µM]
SMILES	LASV entry inh	HCMV inh	Vaccinia Venus	HCV inh	VACV mCherry inh	Marburg entry inh
Cc1ccccc1Cn1c2ccccc2c2cnn(CC(=O)NCCCc3ccccc3)c(=O)c21	-22.8%[46.1 µM]	-81.0*	-4.2%	·	-19.0%	24.5%[46.1 µM]
Cc1cc2c([nH]c3ccccc32)c(C)n1	-18.5%[46.1 µM]	?	0.1%	?	-24.5%	?
CCc1cccc(NC(=O)c2cccc3c2C(=O)N(CC2CCCO2)C3)c1 (stereo not given)	·	-30.5	9.2%	11.2µM*	-0.7%	·
CCOC(=O)CC(NC(=O)c1cc2c(=O)n3cccc(C)c3nc2s1)c1ccc(OCC)c(OC)c1 (stereo not given)	4.4%[46.1 µM]	35.5	-8.0%	·	-10.0%	-20.3%[46.1 µM]
COc1ccccc1NC(=O)CN1C(=O)c2cccc3cccc1c23	-0.5%[46.1 µM]	-31.4	-13.8%	·	-19.7%	?
CC(C)C(NS(C)(=O)=O)c1nnc2n1CCN(Cc1ccc3cccnc3c1)CC2 (stereo not given)	·	·	-0.6%	·	-5.5%	·
Cc1nn(Cc2ccc(Cl)cc2)c(C)c1NC(=O)c1cc(-c2ccc3c(c2)OCO3)on1	-17.9%	-93.7*	·	31.6µM*	·	?
CCOc1ccc(CCNC(=O)c2ccc3c(c2)nc2n3CCOC2)cc1OCC	0.3%[46.1 µM]	6.0	-3.3%	·	-7.7%	·
NNC(=O)CN1C(c2ccccc2)=Nc2ccc(Br)cc2C1c1ccccc1 (stereo not given)	?	-8.8	-18.1%	-17.5%	-5.1%	-30.0%[46.1 µM]
O=c1c2ccccc2nc(/C=C/c2ccc([N+](=O)[O-])o2)n1-c1ccc(O)cc1	?	-100.5*	-24.8%	?	3.55µM*	3.16µM*
Cc1ccc(CNC(=O)c2cc(-c3ccc(C)cc3)nc3n[nH]c(-c4ccc(F)cc4)c23)cc1	?	11.4	1.9%	·	4.3%	·
COc1ccc(C(=O)Nc2nc(-c3ccccc3)c(C(C)=O)s2)c(OC)c1	·	12.9	0.7%	12.6µM*	-7.7%	?
N#Cc1cc2c(=O)n3ccccc3nc2n(-c2ccc(Cl)cc2)c1=O	·	-60.0*	4.0%	9.6%	-3.1%	·
Cc1ccccc1OCCCCn1nnc2sc3c(c2c1=O)CCC(C)C3 (stereo not given)	?	15.1	-0.6%	·	-8.1%	0.1%[46.1 µM]
CCOc1ccc2c(c1)C(=NNC(=O)c1ccncc1)c1cc(OCC)ccc1-2	6.31µM*	-95.2*	6.4%	-3.9%	i	3.16µM*
CCc1cc(-c2cnnn2CCc2c[nH]c3ccccc23)ccc1-c1cn(CC(C)C)nn1	7.91µM*	-19.3	-28.3%	·	-14.8%	·
COCCn1c(SCc2cccc([N+](=O)[O-])c2)nc2ccccc2c1=O	?	?	-6.3%	11.2µM*	?	?
CCCCCC[N+](C)(C)CCSSCC[N+](C)(C)CCCCCC	·	5.1	·	3.7%	·	·
COc1ccc(C(C(=O)NC2CCCC2)N(C(=O)c2ccco2)c2ccc3c(c2)OCO3)cc1OC (stereo not given)	-2.0%	-75.0*	-18.0%	2.6%	·	-1.4%
O=C(Nc1cccc(NC(=O)c2sc3ccccc3c2Cl)c1)c1ccco1	0.5%	?	?	?	-7.9%	?
COc1ccc(-c2cc(C(=O)NCc3ccc(F)cc3)c3c(-c4ccc(F)cc4)[nH]nc3n2)cc1OC	?	-101.0*	?	·	?	·
COC(=O)C1CCN(C(c2ccccc2)c2sc3nc(-c4ccco4)nn3c2O)CC1 (stereo not given)	-0.5%[46.1 µM]	23.4	-8.0%	·	-11.9%	·
CC(C)Oc1ccc(C(=O)Nc2nnc(SCC(=O)N3CCOCC3)s2)cc1	2.82µM*	-21.3	-14.0%	2.6%	i	?
Cc1ccc(S(=O)(=O)N2CCN(c3nc(-n4ccnn4)nc4ccccc34)CC2)cc1	·	·	-10.0%	·	-12.4%	·
CC(C)(C(=O)N1CCC1(C)C(=O)NS(=O)(=O)c1ccc(Cl)s1)c1ccccc1 (stereo not given)	·	4.9	-19.2%	·	8.8%	·
